Test results as given in PubChem BioAssay (Tox21).
Several values for one entry are separate records, joined by “and”; a condition that tells them apart may be missing. Equal entries are not always repeated. Activity calls are given as the source filed them. Unless noted, calls follow the shape of the dose curve; as a rule, active = well fitted curve in the direction sought with a large enough effect in the repeat runs; inconclusive = weak or mixed curves; inactive = no such curve, though single readings can be large; an effect the other way counts as inactive or inconclusive.

Columns and labels:
[1] = qHTS assay to identify small molecule antagonists of the thyroid receptor (TR) signaling pathway - cell viability counter screen (AID 743064); also: nearly all actives have a fitted effect of over 50% in size; also: potency is read from the fitted curve at half-maximal effect
Method in brief: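 Rat GH3 pituitary tumor cells stably expressing two TR response elements driving luciferase were plated, rested 4 h, then dosed with library compounds and T3 (1 nM final). After 23.5 h at 37 °C, CellTiter-Fluor was added for 30 min and fluorescence recorded.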

[2] = qHTS assay to identify small molecule antagonists of the thyroid receptor (TR) signaling pathway (AID 743065); also: nearly all actives have a fitted effect of over 55% in size; also: potency is read from the fitted curve at half-maximal effect
Method in brief: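 GH3.TRE-Luc rat pituitary cells (two TREs driving luciferase) were dosed with compound, then stimulated with 1 nM T3 (final) for 23.5 h at 37 C. ONE-Glo luminescence was the read-out, with CellTiter-Fluor fluorescence as the cytotoxicity counter-screen.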

[3] = biological target: Estrogen receptor (Homo sapiens) (UniProt P03372); test: qHTS assay to identify small molecule antagonists of the estrogen receptor alpha (ER-alpha) signaling pathway (AID 743069; active = well fitted curve in the direction sought with a large enough effect in the signal ratio in the repeat runs, not every such curve was filed as active; inconclusive = weak or mixed curves, or effect the other way; inactive = no such curve, though single readings can be large or run the other way; the % refers to the signal ratio; also: potency is read from the fitted curve at half-maximal effect)
Estrogen receptor (Homo sapiens), sequence (P03372 whole entry, looked up): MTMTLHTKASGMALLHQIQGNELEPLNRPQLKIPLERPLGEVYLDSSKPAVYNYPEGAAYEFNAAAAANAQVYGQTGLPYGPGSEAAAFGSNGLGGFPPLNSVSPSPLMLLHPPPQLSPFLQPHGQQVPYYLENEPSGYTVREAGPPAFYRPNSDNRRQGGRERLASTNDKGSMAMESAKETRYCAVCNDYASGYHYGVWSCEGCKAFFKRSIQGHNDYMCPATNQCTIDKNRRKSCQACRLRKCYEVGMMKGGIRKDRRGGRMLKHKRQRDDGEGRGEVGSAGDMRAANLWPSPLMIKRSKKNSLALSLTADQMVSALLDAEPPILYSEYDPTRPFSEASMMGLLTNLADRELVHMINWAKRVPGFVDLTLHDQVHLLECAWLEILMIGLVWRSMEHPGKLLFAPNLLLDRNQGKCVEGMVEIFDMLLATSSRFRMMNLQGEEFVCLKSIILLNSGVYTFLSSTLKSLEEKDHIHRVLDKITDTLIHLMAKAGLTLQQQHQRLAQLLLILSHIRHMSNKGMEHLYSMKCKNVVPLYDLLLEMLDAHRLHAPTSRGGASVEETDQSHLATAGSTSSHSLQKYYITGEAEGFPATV
Method in brief: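 HEK293 ER-alpha-UAS-bla GripTite cells, held overnight in 2% charcoal-stripped FBS, 5,000 cells/well, preincubated 4 h, then compound plus 17beta-estradiol for 18 h at 37C. Beta-lactamase read by LiveBLAzer B/G FRET substrate, 2 h at room temperature.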

[4] = qHTS assay to identify small molecule antagonists of the estrogen receptor alpha (ER-alpha) signaling pathway - cell viability counter screen (AID 743074; calls by dose curve;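 also: HEK293 cells carrying ER-alpha-UAS-bla reporter stimulated with 17beta-estradiol; nearly all actives have a fitted effect of over 45% in size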; also: potency is read from the fitted curve at half-maximal effect)
[5] = biological target: Estrogen receptor (Homo sapiens) (UniProt P03372); test: qHTS assay to identify small molecule agonists of the estrogen receptor alpha (ER-alpha) signaling pathway (AID 743075; calls by dose curve)
[6] = qHTS assay to identify small molecule antagonists of the estrogen receptor alpha (ER-alpha) signaling pathway using the BG1 cell line (AID 743080; calls by dose curve;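 also: BG1 cells stimulated with 17beta-estradiol alongside compound; nearly all actives have a fitted effect of over 25% in size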; also: potency is read from the fitted curve at half-maximal effect)
Method in brief: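 After 5 days in phenol-red-free 10% charcoal-stripped FBS medium, BG1-Luc-4E2 cells were seeded, left 24 h at 37 C, co-treated with compounds and 17beta-estradiol for 21.5 h, then assayed for viability and luciferase.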

[7] = qHTS assay to identify small molecule antagonists of the estrogen receptor alpha (ER-alpha) signaling pathway using the BG1 cell line - cell viability counter screen (AID 743081);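 also: compound given together with 17beta-estradiol as the ER stimulus; series mostly up to about 70 µM; nearly all actives have a fitted effect of over 45% in size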
Aromatase (Homo sapiens) = Aromatase (Homo sapiens) (UniProt P11511); test: qHTS assay to identify aromatase inhibitors (AID 743083); also: nearly all actives have a fitted effect of over 55% in size; also: potency is read from the fitted curve at half-maximal effect
Aromatase (Homo sapiens), sequence (P11511 whole entry, looked up): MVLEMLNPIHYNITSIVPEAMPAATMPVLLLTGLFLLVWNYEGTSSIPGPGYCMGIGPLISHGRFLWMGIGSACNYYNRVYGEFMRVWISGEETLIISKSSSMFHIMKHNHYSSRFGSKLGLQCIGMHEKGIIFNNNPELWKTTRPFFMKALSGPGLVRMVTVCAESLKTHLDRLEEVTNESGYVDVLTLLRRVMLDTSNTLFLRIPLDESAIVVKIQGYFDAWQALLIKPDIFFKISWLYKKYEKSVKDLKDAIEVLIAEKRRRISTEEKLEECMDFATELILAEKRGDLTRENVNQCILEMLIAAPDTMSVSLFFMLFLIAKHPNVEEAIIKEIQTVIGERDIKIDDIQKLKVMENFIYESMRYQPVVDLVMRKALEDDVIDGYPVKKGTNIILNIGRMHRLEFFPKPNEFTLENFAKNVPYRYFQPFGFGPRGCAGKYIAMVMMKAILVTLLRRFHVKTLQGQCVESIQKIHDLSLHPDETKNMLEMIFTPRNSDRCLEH

[8] = biological target: Aryl hydrocarbon receptor (Homo sapiens) (UniProt P35869); test: qHTS assay to identify small molecule that activate the aryl hydrocarbon receptor (AhR) signaling pathway (AID 743085); also: nearly all actives have a fitted effect of over 15% in size; also: potency is read from the fitted curve at half-maximal effect;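 as to activation: HG2L7.5c1 human HepG2 liver cells with stably integrated DRE-driven firefly reporter; series mostly up to about 70 µM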
Aryl hydrocarbon receptor (Homo sapiens), sequence (P35869 whole entry, looked up): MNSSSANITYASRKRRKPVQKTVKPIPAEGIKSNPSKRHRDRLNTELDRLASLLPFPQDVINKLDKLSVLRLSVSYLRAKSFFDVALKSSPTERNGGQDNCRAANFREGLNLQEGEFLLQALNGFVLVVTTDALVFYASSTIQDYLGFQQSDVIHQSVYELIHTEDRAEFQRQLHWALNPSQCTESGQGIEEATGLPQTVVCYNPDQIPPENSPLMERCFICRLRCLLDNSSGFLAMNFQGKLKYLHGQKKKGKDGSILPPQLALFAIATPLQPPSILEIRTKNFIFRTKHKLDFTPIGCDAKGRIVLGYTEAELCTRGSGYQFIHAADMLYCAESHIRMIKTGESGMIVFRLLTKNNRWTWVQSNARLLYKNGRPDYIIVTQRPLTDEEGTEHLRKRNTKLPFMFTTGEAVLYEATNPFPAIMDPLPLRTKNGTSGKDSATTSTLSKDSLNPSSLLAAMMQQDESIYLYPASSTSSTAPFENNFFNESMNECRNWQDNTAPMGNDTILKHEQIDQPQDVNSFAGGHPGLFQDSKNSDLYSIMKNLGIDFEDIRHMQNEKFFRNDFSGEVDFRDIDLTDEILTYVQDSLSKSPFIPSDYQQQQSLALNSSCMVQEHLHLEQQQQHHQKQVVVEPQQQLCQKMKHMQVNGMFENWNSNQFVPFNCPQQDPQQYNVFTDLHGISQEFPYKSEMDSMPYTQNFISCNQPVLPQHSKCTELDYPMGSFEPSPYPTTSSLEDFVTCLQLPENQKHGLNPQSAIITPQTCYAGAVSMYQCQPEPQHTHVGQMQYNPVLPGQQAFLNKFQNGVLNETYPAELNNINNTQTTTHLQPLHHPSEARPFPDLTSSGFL
Method in brief: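 Compounds were tested in HepG2 hepatocellular carcinoma cells harbouring a stably integrated luciferase gene under control of 20 DREs. Increased reporter signal after 24 h treatment at 37C was taken as AhR activation.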

[9] = qHTS assay to identify small molecule that activate the aryl hydrocarbon receptor (AhR) signaling pathway - cell viability counter screen (AID 743086); also: nearly all actives have a fitted effect of over 45% in size; also: potency is read from the fitted curve at half-maximal effect
Method in brief: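 HepG2-AhR-luc (HG2L7.5c1) cells, 4000/well, treated 24 h at 37 C with compound; viability measured as CellTiter-Fluor fluorescence after 30 min in the same wells as the luciferase read.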

[10] = biological target: Peroxisome proliferator-activated receptor gamma (Homo sapiens) (UniProt P37231); test: qHTS assay to identify small molecule agonists of the peroxisome proliferator-activated receptor gamma (PPARg) signaling pathway (AID 743094; active = well fitted activation curve with a large enough effect in the signal ratio in the repeat runs, not every such curve was filed as active; inconclusive = weak or mixed curves, or effect the other way; inactive = no such curve, though single readings can be large or run the other way; the % refers to the signal ratio; also: potency is read from the fitted curve at half-maximal effect)
Peroxisome proliferator-activated receptor gamma (Homo sapiens), sequence (P37231 whole entry, looked up): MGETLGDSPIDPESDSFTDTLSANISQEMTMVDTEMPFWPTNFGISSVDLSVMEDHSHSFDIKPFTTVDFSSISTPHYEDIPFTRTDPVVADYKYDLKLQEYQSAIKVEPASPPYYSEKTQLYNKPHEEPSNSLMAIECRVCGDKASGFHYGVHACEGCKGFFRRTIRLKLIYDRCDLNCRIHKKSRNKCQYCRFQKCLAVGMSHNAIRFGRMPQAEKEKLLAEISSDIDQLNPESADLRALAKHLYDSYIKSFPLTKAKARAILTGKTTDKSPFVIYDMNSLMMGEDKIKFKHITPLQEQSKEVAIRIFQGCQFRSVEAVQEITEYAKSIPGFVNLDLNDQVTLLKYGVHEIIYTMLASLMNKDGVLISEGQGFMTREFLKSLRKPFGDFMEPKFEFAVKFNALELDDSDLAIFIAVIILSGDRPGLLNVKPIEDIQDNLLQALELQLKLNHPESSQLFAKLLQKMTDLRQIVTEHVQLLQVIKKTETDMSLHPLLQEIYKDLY
Method in brief: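 Quantitative HTS agonist mode: stable HEK293H line with UAS-beta-lactamase reporter under PPARg control, 17 h compound exposure at 37C, fluorescence after 1 h FRET substrate loading at room temperature.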

[11] = biological target: Estrogen receptor (Homo sapiens) (UniProt P03372); test: qHTS assay to identify small molecule agonists of the estrogen receptor alpha (ER-alpha) signaling pathway using the BG1 cell line (AID 743079); also: nearly all actives have a fitted effect of over 20% in size; also: potency is read from the fitted curve at half-maximal effect
[12] = qHTS assay to identify aromatase inhibitors - cell viability counter screen (AID 743084);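 also: cells stimulated with testosterone during compound exposure; nearly all actives have a fitted effect of over 55% in size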; also: potency is read from the fitted curve at half-maximal effect
[13] = qHTS assay for small molecule activators of the heat shock response signaling pathway - cell viability counter screen (AID 743209); also: nearly all actives have a fitted effect of over 50% in size; also: potency is read from the fitted curve at half-maximal effect
Method in brief: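 First, HSE-bla HeLa cells were seeded at 1500 cells/well and kept overnight at 37 C. Next, compounds were pinned in and incubated 5 h. After the FRET substrate step, CellTiter-Glo was added and luminescence read 30 min later.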

[14] = qHTS assay to identify small molecule antagonists of the peroxisome proliferator-activated receptor gamma (PPARg) signaling pathway - cell viability counter screen (AID 743194); also: nearly all actives have a fitted effect of over 55% in size; also: potency is read from the fitted curve at half-maximal effect
Method in brief: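 Cytotoxicity counter screen in PPARg-bla HEK293H cells, same wells as reporter assay. Compounds plus 50 nM rosiglitazone (final) for 17 h at 37 C, then viability read by CellTiter-Glo luminescence.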

[15] = qHTS assay for small molecule agonists of the antioxidant response element (ARE) signaling pathway - cell viability counter screen (AID 743203; calls by dose curve; also: nearly all actives have a fitted effect of over 55% in size; also: potency is read from the fitted curve at half-maximal effect)
Method in brief: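 Seeded at 2,000 cells/well, ARE-bla HepG2 cells were incubated 5 hrs before compound addition. After 16 hrs of treatment at 37C with 5% CO2, CellTiter-Glo reagent was added and luminescence read 30 min later.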

[16] = biological target: Peroxisome proliferator-activated receptor gamma (Homo sapiens) (UniProt P37231); test: qHTS assay to identify small molecule antagonists of the peroxisome proliferator-activated receptor gamma (PPARg) signaling pathway (AID 743191; calls by dose curve; also: series mostly up to about 63 µM; nearly all actives have a fitted effect of over 30% in size)
Method in brief: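 GeneBLAzer PPARg UAS-bla HEK293H cells, 5 h post-plating, exposed to compounds 17 h at 37C. LiveBLAzer B/G FRET substrate added for 1 h at room temperature; beta-lactamase reporter read by fluorescence intensity.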

[17] = test system: thyroid hormone receptor (rat, GH3 cells); test: qHTS assay to identify small molecule agonists of the thyroid receptor (TR) signaling pathway (AID 743066; calls by dose curve)
[18] = qHTS assay for small molecule agonists of the antioxidant response element (ARE) signaling pathway (AID 743202; active = well fitted activation curve with a large enough effect in the signal ratio in the repeat runs, not every such curve was filed as active; inconclusive = weak or mixed curves, or effect the other way; inactive = no such curve, though single readings can be large or run the other way; the % refers to the signal ratio)
Method in brief: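 ARE-bla HepG2 cells (beta-lactamase reporter under the antioxidant response element), plated 5 hours, then exposed to compounds 16 hours at 37 C. LiveBLAzer B/G FRET substrate added for 2 hours at room temperature; fluorescence intensity read.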

[19] = qHTS assay for small molecule activators of the heat shock response signaling pathway (AID 743210; active = well fitted activation curve with a large enough effect in the signal ratio in the repeat runs, with a control signal flat, not every such curve was filed as active; inconclusive = weak or mixed curves; the % refers to the signal ratio; also: series mostly up to about 63 µM)
Method in brief: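 HSE-bla HeLa cells (beta-lactamase reporter under heat shock response elements), plated overnight, then exposed to compounds 5 h at 37 C; LiveBLAzer B/G FRET substrate added, 2.5 h at room temperature, fluorescence intensity read.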

Measured: Potency

COC(=O)C[C@](O)(CCCC(C)(C)O)C(=O)O[C@@H]1C(OC)=CC23CCCN2CCc2cc4c(cc2[C@H]13)OCO4 (some centres not stated)
inactive: [4] | [5] | [7]
active: [1] 0.0596 µM | [2] 0.0376 µM | [3] 674 nM [inconclusive] and 1.2 µM [inconclusive] | [6] 0.168 µM | Aromatase (Homo sapiens) 29.8 nM and 23.7 nM

CCCCCCCC[N+](C)(C)CCCCCCCC
active: [1] 21.1 µM | [2] 11.9 µM and 13.3 µM | [6] 29.8 µM | Aromatase (Homo sapiens) 29.8 µM and 26.6 µM
inactive: [5] | [7] | [8] | [9] | [10]

CNCCC=C1c2ccccc2CCc2ccccc21
inactive: [5] | [11] | [6] | [7] | [12] | [8]
active: [1] 11.9 µM | [2] 10.6 µM

C=CCc1cc(S(=O)(=O)c2ccc(O)c(CC=C)c2)ccc1O
inactive: [4] | [5] | [7] | [12] | [10] | [13]
active: [1] 61.1 µM | [2] 24.3 µM | [3] 34.7 µM [inconclusive] | [6] 61.1 µM | Aromatase (Homo sapiens) 54.5 µM

CCCCCCCCOC(=O)c1cc(O)c(O)c(O)c1
active: [1] 2.17 µM | [2] 1.93 µM | [3] 61.6 µM [cytotoxic] | Aromatase (Homo sapiens) 34.4 µM | [12] 54.5 µM | [14] 34.7 µM | [15] 54.5 µM

N#Cc1nc(Cl)c(Cl)c(Cl)c1Cl
inactive: [7] | [8]
active: [1] 2.43 µM | [2] 1.72 µM | Aromatase (Homo sapiens) 4.86 µM | [12] 7.7 µM | [9] 54.5 µM | [14] 4.36 µM | [15] 6.11 µM | [13] 2.19 µM

O=[N+]([O-])c1ccc(O)c2ncccc12
inactive: [9] | [16] | [14] | [13]
active: [1] 5.31 µM | [2] 4.73 µM | Aromatase (Homo sapiens) 7.5 µM | [12] 10.6 µM | [8] 3.35 µM

COc1c(Br)cc(Br)c(C)c1Br
inactive: [1] | [2] | [17] | [4] | [7] | [9] | [14] | [18] | [15] | [13] | [19]

COc1cc(NS(C)(=O)=O)ccc1Nc1c2ccccc2nc2ccccc12
inactive: [4]
active: [1] 0.188 µM | [2] 0.596 µM | Aromatase (Homo sapiens) 26.6 µM | [9] 13.3 µM | [10] 21.3 µM

NC(=S)NS(=O)(=O)c1ccc(N)cc1
inactive: [1] | [2] | [17] | [4] | Aromatase (Homo sapiens) | [12] | [8] | [9] | [10]

CN[C@H]1CC[C@@H](c2ccc(Cl)c(Cl)c2)c2ccc(S(N)(=O)=O)cc21
inactive: [5] | [7] | [8] | [13] | [19]
active: [1] 8.63 µM | [2] 4.33 µM | [6] 68.6 µM | Aromatase (Homo sapiens) 48.6 µM | [9] 61.1 µM | [14] 49 µM | [15] 24.3 µM

Cc1cc(=O)c(C(=O)N[C@@H](C(=O)N[C@@H]2C(=O)N3C(C(=O)O)=C(CSc4nnnn4C)CS[C@H]23)c2ccc(O)cc2)c[nH]1
active: [11] 23.7 µM
not listed: [2] | [13] | [14] | [15] | [16] | [18] | [19]
inactive: all other assays above

CN1CCN(c2ccccc2/C=C2\SCCN(c3ccc(Cl)c(Cl)c3)C2=O)CC1
inactive: [5] | Aromatase (Homo sapiens) | [8]
active: [1] 8.63 µM | [2] 8.63 µM | [4] 43.6 µM | [14] 49 µM | [15] 24.3 µM | [13] 54.9 µM

CCOc1cc(CC(=O)N[C@@H](CC(C)C)c2ccccc2N2CCCCC2)ccc1C(=O)O
inactive: [1] | [2] | [17] | [4] | Aromatase (Homo sapiens) | [12] | [8] | [9]

CO/N=C(\C(=O)N[C@@H]1C(=O)N2C(C(=O)O)=C(C[N+]3(C)CCCC3)CS[C@H]12)c1csc(N)n1
not listed: [2] | [13] | [14] | [15] | [16] | [18] | [19]
inactive: all other assays above

CCCCCCCCCC[N+](C)(CCCCCCCCCC)CCC[Si](OC)(OC)OC
inactive: [17] | [11] | [6] | [7] | [8]
active: [1] 21.7 µM | [4] 49 µM | Aromatase (Homo sapiens) 61.1 µM | [12] 61.1 µM | [14] 30.9 µM | [13] 13.8 µM

O=P(O)(O)OP(=O)(O)OP(=O)(O)O
not listed: [2] | [13] | [14] | [15] | [16] | [18] | [19]
inactive: all other assays above
